# Laboratory results: PubChem BioAssay AID1626 (SRMLSC, 2009)
# The whole screen tested about 220,000 compounds, of which about 2,000 (0.91%) were called active. Roughly 2% stayed inconclusive and do not appear here. These entries were drawn from the full list. Measured potencies and affinities stand elsewhere. Unmarked numbers belong to inactive results. Cut-off read from the data, not from the text of the source: inconclusive = inhibition above about 80% without an active follow-up result; inactive = below that; test concentration not stated here.
# Assay: M. tuberculosis H37Rv growth inhibitors, H37Rv strain (AID 1626);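 note: bacteria incubated seven days before Alamar blue readout; 0% = bacteria only wells and 100% = bacteria with antibiotic wells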
# Details: stronger effect = higher value, concentration not given here
row,Compound,inhibition [%]
1,CCC(=NCc1ccc2c(c1)OCO2)c1c(O)n(C)c(=O)n(C)c1=O,-0.05
2,Clc1cccc(Cl)c1/C=N/Nc1c(Cl)cncc1Cl,-5.97
3,COc1ccc(/C=C2\C(=O)c3ccccc3OC2c2ccccc2)cc1 (configuration not stated),0.26
4,Cc1ccc(N=Cc2ccc[nH]2)c(O)c1,-2.8
5,O=C(N/N=C/c1ccc[nH]1)c1ccccc1O,-6.87
6,Cc1ccc(CCSc2ccc(F)cc2)cn1,0.68
7,O=C(O)CCc1ccc(-c2ccc(Cl)cc2)o1,62.7
8,CN1CCN(Cc2ccc(-c3ccc(Cl)cc3)o2)CC1,4.34
9,O=C(COCC(=O)N1CCOCC1)N1CCOCC1,-0.86
10,COc1ccc(OC)c(-n2nnnc2SCC(=O)Nc2nc(C)c(C)s2)c1,-6.27
11,COc1ccc(C(=O)Nc2ccccc2Cc2ccccc2)c(OC)c1,12.6
12,C=CCOC(=O)c1ccc(-n2cnc(C)n2)nc1,34.4
13,CCOCCOC(=O)c1ccc(-n2cnc(C)n2)nc1,1.52
14,CC(C)CN1CCN(Cc2ccc(Oc3ncccn3)cc2)CC1CCO (configuration not stated),-12.7
15,Cc1ccccc1NC(=O)c1ccc([N+](=O)[O-])o1,-5.26
16,O=C(NCc1cccnc1)c1ccc([N+](=O)[O-])o1,9.87
17,O=C(Nc1cccc(NC(=O)c2cccs2)c1)c1ccco1,-1.16
18,O=C(Nc1ccc2oc(-c3cccnc3)nc2c1)c1ccc(Br)o1,-4.68
19,Cc1cccc(NC(=O)COC(=O)c2ccc([N+](=O)[O-])o2)c1C,-1.87
20,COc1cc(NC(=O)c2ccc([N+](=O)[O-])o2)ccc1NC(=O)c1cccs1,11.9
21,Cc1ccc(CNC(=O)c2ccc(Br)o2)cc1,6.85
22,O=C(Nc1ccc2oc(-c3cccnc3)nc2c1)c1ccco1,-0.84
23,O=C(NCCCN1CCOCC1)C(C(=O)NCCCN1CCOCC1)c1ncc(C(F)(F)F)cc1Cl,-6.54
24,O=C1CC(C(=O)O)S/C(=N\N=C\c2ccc(Br)cc2)N1 (configuration not stated),-6.35
25,COc1cccc(OC)c1C(=O)NNC(=O)c1ccc(F)cc1,-2.49

row,Compound,inhibition [%]
1,COc1ccccc1CN1C[C@@H]2C[C@@H](c3cccc(C)c3)N3CCC[C@@]23C1=O,4.89
2,CCN(CC)S(=O)(=O)c1ccc(N/N=C(\C)c2ccc3c(c2)OCO3)c([N+](=O)[O-])c1,2.18
3,NC(=O)N/N=C/c1coc2ccc(O)cc2c1=O,-3.42
4,Cc1cccc(NC(=O)c2ccc([N+](=O)[O-])o2)n1,3.18
5,NS(=O)(=O)c1ccc(O)c(NC(=O)c2ccc([N+](=O)[O-])o2)c1,-1.93
6,Cc1cccnc1NC(=O)c1ccc([N+](=O)[O-])o1,2.32
7,Cc1ccnc(NC(=O)c2ccc([N+](=O)[O-])o2)c1,5.02
8,O=C(Nc1ncccn1)c1ccc([N+](=O)[O-])o1,0.82
9,Cc1cc(C)nc(NC(=O)c2ccc([N+](=O)[O-])o2)n1,-5.31
10,C=CCNC(=O)c1ccc2c(c1)S(=O)(=O)c1ccccc1C2=O,-9.32
11,COc1cc(C(=O)N2CCN(c3ccccc3)CC2)c([N+](=O)[O-])cc1OC,3.88
12,CN(C)c1ccc(CC(=O)c2nc3ccccc3s2)cc1,-5.99
13,CCCSc1nnc(NC(=O)Nc2ccc(F)cc2)s1,17
14,O=C(NCC1CCCN(Cc2cccc(C(F)(F)F)c2)C1)c1ccc(F)cc1 (configuration not stated),-2.43
15,Cn1cc(/C=C(\C#N)C(=O)Nc2ncc(Cc3cccc(Cl)c3)s2)c2ccccc21,4.07
16,Cn1cc(/C=C(\C#N)C(=O)Nc2ncc(Cc3ccc(Cl)cc3)s2)c2ccccc21,1.97
17,COC(C/C=C/[C@H](O)[C@H](C)OCc1ccccc1)OC,-0.67
18,O=[N+]([O-])c1ccc(N=Nc2ccc(O)cc2O)cc1,5.58
19,O=c1[nH]c(O)c(N=Nc2ccc([N+](=O)[O-])cc2)c(=O)[nH]1,-0.55
20,COC(=O)CCC(=O)N1CCc2cc(S(=O)(=O)N3CCN(c4ccccc4Cl)CC3)ccc21,3.32
21,CN(C)c1ccc(C(=S)N2CCCCC2)cc1Br,6.15
22,Cc1cccc(N=c2c([N+](=O)[O-])nn(-c3ccc(Cl)cc3)n2O)c1,36.6
23,Cc1ccc(CN=c2c([N+](=O)[O-])nn(-c3cccc(C)c3)n2O)cc1,-1.44
24,Cc1cc(C)cc(N=c2c([N+](=O)[O-])nn(-c3ccc(Cl)cc3)n2O)c1,48.3
25,O=[N+]([O-])c1nn(-c2cccc(Cl)c2)n(O)c1=NCc1cccnc1,6.16

row,Compound,inhibition [%]
1,O=C(CCC1CCCN(Cc2ccc3c(c2)OCCO3)C1)NCc1ccccc1F (configuration not stated),-11.3
2,CCCNC(=O)NC(=O)CSc1ccc2c(c1)OCCO2,5.15
3,O=C(Nc1cc(C(F)(F)F)ccc1Cl)C1CCN(c2nnc(-n3cccc3)s2)CC1,-3.21
4,O=C(C1CCN(c2nnc(-n3cccc3)s2)CC1)N1CCOCC1,0.74
5,O=C(C1CCCN(c2nnc(-n3cccc3)s2)C1)N1CCN(c2ccccc2)CC1 (configuration not stated),63.1
6,O=C(NCCCN1CCc2ccccc2C1)C1CCN(c2nnc(-n3cccc3)s2)CC1,-4.77
7,COc1ccc(CN2C(=O)NC(=O)/C(=C\c3ccco3)C2=O)cc1,-5.87
8,O=C(O)c1cc([N+](=O)[O-])cc2c1nnn2O,-1.94
9,COc1cc(C(=O)Nc2ccc3c(c2)OCCO3)ccc1OC(C)C,-2.6
10,COc1ccccc1Oc1ccc(N/C=C/C(=O)C(C)(C)C)cc1,-4.81
11,CCOc1ccccc1N/C=C/C(=O)C(C)(C)C,4.06
12,COc1cccc(Oc2ccc(N/C=C/C(=O)C(C)(C)C)cc2)c1,1.22
13,CCOC(=O)c1ccc(N/C=C\C(=O)c2cccc(OC)c2)cc1,94.8
14,Cc1ccc(N/C=C/C(=O)C(C)(C)C)c(O)c1,-0.76
15,COc1ccc(N/C=C/C(=O)c2ccc(OC)c(OC)c2)cc1,47
16,CCOC(=O)c1ccc(NC(=O)Nc2ccc(OC)c(OC)c2)cc1,-4.38
17,COc1ccccc1N(C(=O)c1snc(C(N)=O)c1N)C(C(=O)NCCC(C)C)c1ccco1 (configuration not stated),-1.7
18,COc1ccc(C(=O)NC(=O)Nc2ncccc2C)cc1,-9.06
19,O=C(N/N=C1\C(=O)c2cccc3cccc1c23)c1ccc(O)cc1,20.7
20,N#C/C(=C\c1c(Cl)cccc1Cl)c1nn(-c2ccccc2)c(-n2cccc2)c1C#N,-1.88
21,O=S(=O)(NCc1cccnc1)c1ccc(Cl)c(Cl)c1,-0.1
22,CCOC(=O)c1c(-c2ccccc2)csc1NC(=O)CSc1nncs1,4.86
23,CCN(CC)C(=O)C(=O)c1cccn1-c1cccc(Cl)c1C#N,-4.03
24,CC(=O)c1c(C)[nH]c(C(=O)NCCc2cccc(C)c2)c1C,3.77
25,CCn1c(COc2ccccc2)nc2ccccc21,-0.43

row,Compound,inhibition [%]
1,O=C(Cc1csc(-c2ccccc2)n1)NCc1cccs1,2.64
2,COc1ccccc1C(=O)OCc1c(F)cccc1Cl,-0.9
3,CCOC(=O)c1ccc(N/C=C/C(=O)c2ccc(OC)cc2)cc1,77.2
4,COC(=O)c1ccc(N/C=C/C(=O)c2ccc(OC)c(OC)c2)cc1,36.6
5,CCOC(=O)c1ccc(N/C=C/C(=O)c2ccco2)cc1,76.7
6,COc1ccc(C(=O)/C=C/Nc2ccc(NC(C)=O)cc2)cc1OC,0.63
7,O=C(Nc1ccc(F)cc1F)c1cccnc1,-2.1
8,O=C(NCCCCNC(=O)c1ccc(Br)s1)c1ccc(Br)s1,-1.39
9,CCOc1ccc(NC(=O)c2ccccc2OCC(=O)c2ccccc2)cc1,4
10,COc1ccccc1-c1nnc(SCC(=O)N2CCOCC2)n1-c1ccccc1,1.2
11,COCCn1c(C)cc(C(=O)CSc2nc(C)nc3sc4c(c23)CCC4)c1C,-2.28
12,O=C(NCC(=O)N1CCC(N2CCCCC2)CC1)C1CCCCC1,-10.3
13,CC(C)(C)c1nnc2sc(SCC(=O)N3CCc4ccccc43)nn2c1=O,1.69
14,CCS(=O)(=O)N1CCN(C2Cc3ccccc3C2)CC1,-4.5
15,Cc1cc(Cl)ccc1OCCCC(=O)NN,-1.79
16,COc1ccc(NC(=O)COC(=O)/C=C/C(=O)OCC(=O)Nc2ccc(OC)c(Cl)c2)cc1Cl,-1.96
17,COc1ccc(NC(=O)COC(=O)CCCOc2ccc(Cl)cc2Cl)cc1,12.7
18,Cc1cc(Cl)ccc1OCCCC(N)=O,-0.81
19,O=C(COC(=O)CCCOc1ccc(Cl)cc1Cl)Nc1cccc(Cl)c1,6.33
20,CCOC(=O)/C=C/C(=O)OCC(=O)Nc1ccc(OC)c(Cl)c1,3.02
21,COC(=O)CCC(=O)Nc1ccc(Cl)c(Cl)c1,-2.69
22,O=C(O)CCCC(=O)Nc1ccc(Cl)c(Cl)c1,-7.53
